Several values for one entry are separate records, joined by “and”; a condition that tells them apart may be missing. Identical values can stand only once. Results filed as inconclusive are left out. Activity calls are given as the source filed them. Unless noted, calls follow the shape of the dose curve; as a rule, active = well fitted curve in the direction sought with a large enough effect in the repeat runs; inconclusive = weak or mixed curves; inactive = flat fitted curve, though single readings scatter.
Columns and labels:
[1] = qHTS assay to test for compound auto fluorescence at 535 nm (green) in HEK293 cells (AID 720680); also: potency is read from the fitted curve at half-maximal effect
[2] = qHTS assay to test for compound auto fluorescence at 460 nm (blue) in HEK293 cell free culture (AID 720681); also: potency is read from the fitted curve at half-maximal effect
Method in brief: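 Compounds were added to cell-free DMEM with 10% FBS and fluorescence read directly. The blue channel used 405 nm excitation and 460 nm emission, with triamterene as the reference fluorophore.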

[3] = qHTS assay to test for compound auto fluorescence at 535 nm (green) in HEK293 cell free culture (AID 720682); also: potency is read from the fitted curve at half-maximal effect
Method in brief: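 Fluorescein serves as the green reference fluorophore; each compound's intrinsic emission at 535 nm (excitation 485 nm) is reported as an equivalent amount of that dye, measured in serum-containing DMEM without cells.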

[4] = qHTS assay to test for compound auto fluorescence at 590 nm (red) in HEK293 cell free culture (AID 720683)
Method in brief: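 Cell-free wells of DMEM with 10% FBS received compound, and intrinsic fluorescence was read at excitation/emission 540/590 nm. Values expressed as equivalence to Rose Bengal sodium.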

[5] = qHTS assay to test for compound auto fluorescence at 590 nm (red) in HepG2 cell free culture (AID 720684)
Method in brief: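 Auto fluorescence equivalency versus Rose Bengal sodium, red channel Ex/Em 540/590 nm; compounds in cell-free MEM/10% FBS; DMSO vehicle control.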

[6] = qHTS assay to test for compound auto fluorescence at 460 nm (blue) in HepG2 cell free culture (AID 720685); also: potency is read from the fitted curve at half-maximal effect
Method in brief: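 Cell-free plates of MEM plus 10% FBS received 23 nL compound or DMSO vehicle; blue-channel (405/460 nm) intensity scored against triamterene as reference fluorophore.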

[7] = qHTS assay to test for compound auto fluorescence at 460 nm (blue) in HepG2 cells (AID 720687)
Method in brief: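 HepG2 cells in MEM with 10% FBS, attached overnight at 37 C, were exposed to compound or DMSO for 1 hr at 37 C, 5% CO2. Blue fluorescence was read at 405/460 nm, with triamterene as reference fluorophore.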

[8] = qHTS assay to test for compound auto fluorescence at 535 nm (green) in HepG2 cell free culture (AID 720686); also: potency is read from the fitted curve at half-maximal effect
[9] = biological target: Glucocorticoid receptor (Homo sapiens) (UniProt P04150); test: qHTS assay to identify small molecule agonists of the glucocorticoid receptor (GR) signaling pathway (AID 720691; active = well fitted activation curve with a large enough effect in the signal ratio in the repeat runs, not every such curve was filed as active; the % refers to the signal ratio; also: potency is read from the fitted curve at half-maximal effect); settings: GR-bla HeLa, beta-lactamase reporter ratio, 18 h; activation: at 62.4 µM (top of the series)
Method in brief: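 Measures GR pathway activation through a GRE-beta-lactamase reporter stably integrated in HeLa cells, with 18 h compound treatment at 37 C and fluorescence detection using a FRET substrate.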

[10] = biological target: Glucocorticoid receptor (Homo sapiens) (UniProt P04150); test: qHTS assay to identify small molecule antagonists of the glucocorticoid receptor (GR) signaling pathway (AID 720692; active = well fitted inhibition curve with a large enough effect in the signal ratio in the repeat runs, not every such curve was filed as active; the % refers to the signal ratio; also: potency is read from the fitted curve at half-maximal effect)
Method in brief: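 Tox21 10K library screened in concentration-response for blockade of dexamethasone (5 nM final)-induced GRE-bla reporter activity in HeLa cells; 18 h treatment, fluorescence read.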
% is scaled to controls: 0 for no effect and ±100 for the full control effect; tags tell the direction and shape of the fitted curve or compound fluorescence and quenching.

Glucocorticoid receptor (Homo sapiens), sequence (P04150 whole entry, looked up): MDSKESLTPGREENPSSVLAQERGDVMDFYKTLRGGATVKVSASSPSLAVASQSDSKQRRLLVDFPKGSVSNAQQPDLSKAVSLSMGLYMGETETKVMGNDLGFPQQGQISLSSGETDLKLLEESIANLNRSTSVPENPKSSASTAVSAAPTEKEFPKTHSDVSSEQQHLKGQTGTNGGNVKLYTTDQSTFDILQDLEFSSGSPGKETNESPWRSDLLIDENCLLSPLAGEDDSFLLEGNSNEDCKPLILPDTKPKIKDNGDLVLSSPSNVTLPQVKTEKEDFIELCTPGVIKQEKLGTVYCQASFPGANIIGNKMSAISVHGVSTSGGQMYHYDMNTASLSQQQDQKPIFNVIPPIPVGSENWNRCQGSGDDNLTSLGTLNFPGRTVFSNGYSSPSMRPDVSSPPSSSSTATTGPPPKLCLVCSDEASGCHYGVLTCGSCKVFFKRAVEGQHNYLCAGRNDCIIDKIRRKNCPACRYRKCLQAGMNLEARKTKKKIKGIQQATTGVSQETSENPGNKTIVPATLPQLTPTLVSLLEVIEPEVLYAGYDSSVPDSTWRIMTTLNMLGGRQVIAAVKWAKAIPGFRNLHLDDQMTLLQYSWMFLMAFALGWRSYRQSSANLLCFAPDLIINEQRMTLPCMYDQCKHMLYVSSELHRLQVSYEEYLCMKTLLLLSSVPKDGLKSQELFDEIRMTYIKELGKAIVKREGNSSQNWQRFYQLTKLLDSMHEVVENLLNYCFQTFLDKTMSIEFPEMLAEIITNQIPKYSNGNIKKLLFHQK

CCCCCCCCCCCCCC[n+]1ccccc1
inactive: Potency [1] | Potency [2] | Potency [3] | Potency [4] | Potency [5] | Potency [6] | Potency [7]

O=C(NO)c1ccccc1
inactive: Potency [1] | Potency [2] | Potency [3] | Potency [4] | Potency [5] | Potency [6] | Potency [8] | Potency [9]

Nc1ccc2cc3ccc(N)cc3nc2c1
inactive: Potency [4] | Potency [5]
active: Potency [1] 11.2 µM [fluorescent] | Potency [2] 11.2 µM | Potency [3] 11.2 µM [fluorescent] | Potency [6] 11.2 µM [fluorescent] | Potency [8] 11.2 µM [fluorescent] and 7.08 µM [fluorescent] | Potency [9] 6.16 µM

CCCCCCCCCCCCCOP(=O)(O)O
inactive: Potency [1] | Potency [2] | Potency [3] | Potency [4] | Potency [5] | Potency [6] | Potency [8] | Potency [9] | Potency [10]

C[C@H]1O[C@@H](O[C@H]2[C@@H](O)C[C@H](O[C@H]3[C@@H](O)C[C@H](O[C@H]4CC[C@@]5(C)[C@H](CC[C@@H]6[C@@H]5C[C@@H](O)[C@]5(C)[C@@H](C7=CC(=O)OC7)CC[C@]65O)C4)O[C@@H]3C)O[C@@H]2C)C[C@H](O)[C@@H]1O
inactive: Potency [1] | Potency [2] | Potency [3] | Potency [4] | Potency [5] | Potency [6] | Potency [8] | Potency [9]

CCc1ccc(O)c(C(C)(C)C)c1
inactive: Potency [1] | Potency [2] | Potency [3] | Potency [4] | Potency [5] | Potency [6] | Potency [8] | Potency [10]

CN1[C@@H]2CC[C@@H]1CC(OC(=O)C(CO)c1ccccc1)C2 (stereo partly specified)
inactive: Potency [1] | Potency [2] | Potency [3] | Potency [4] | Potency [5] | Potency [6] | Potency [7] | Potency [9] | Potency [10]

Cc1ccc(N)cc1O
inactive: Potency [1] | Potency [2] | Potency [3] | Potency [4] | Potency [5] | Potency [6] | Potency [9]

CCCCCCC(C)Nc1ccc(Nc2ccccc2)cc1 (stereo unspecified)
inactive: Potency [1] | Potency [2] | Potency [3] | Potency [4] | Potency [5] | Potency [6] | Potency [8]
active: Potency [10] 43.6 µM

Cc1cccc(Br)c1
inactive: Potency [1] | Potency [2] | Potency [3] | Potency [4] | Potency [5] | Potency [6] | Potency [8] | Potency [9] | Potency [10]

O=S(=O)(O)CCCN1CCOCC1
inactive: Potency [1] | Potency [2] | Potency [3] | Potency [4] | Potency [5] | Potency [6] | Potency [8] | Potency [9] | Potency [10]

Clc1ccc(C(c2ccccc2Cl)C(Cl)Cl)cc1 (stereo unspecified)
active: Potency [10] 10.7 µM and 27.5 µM
inactive: Potency [1] | Potency [2] | Potency [3] | Potency [4] | Potency [5] | Potency [6] | Potency [7]

O=C(c1ccccc1)c1cc(Cl)ccc1O
inactive: Potency [1] | Potency [2] | Potency [3] | Potency [4] | Potency [5] | Potency [6] | Potency [9] | Potency [10]

NC(=O)C(=O)N/N=C/c1ccc([N+](=O)[O-])o1
inactive: Potency [1] | Potency [2] | Potency [3] | Potency [4] | Potency [5] | Potency [6] | Potency [7] | Potency [9] | Potency [10]

Cn1cnc2ncnc(N)c21
inactive: Potency [1] | Potency [2] | Potency [3] | Potency [4] | Potency [5] | Potency [6] | Potency [7]

C=C[C@](C)(O)CC[C@@H]1[C@@]2(C)CCCC(C)(C)[C@@H]2CC[C@@]1(C)O
inactive: Potency [1] | Potency [2] | Potency [3] | Potency [4] | Potency [5] | Potency [6] | Potency [7]

O=C1NCN(c2ccccc2)C12CCN(CCCC(c1ccc(F)cc1)c1ccc(F)cc1)CC2
inactive: Potency [1] | Potency [2] | Potency [3] | Potency [4] | Potency [5] | Potency [6] | Potency [7]

CCC(=O)OCCc1ccccc1
inactive: Potency [1] | Potency [2] | Potency [3] | Potency [4] | Potency [5] | Potency [6] | Potency [7] | Potency [9] | Potency [10]

CC(=O)Oc1ccc(C2(c3ccc(OC(C)=O)cc3)Oc3ccccc3NC2=O)cc1
active: Potency [10] 19 µM
inactive: Potency [1] | Potency [2] | Potency [3] | Potency [4] | Potency [5] | Potency [6] | Potency [8]

CC(CN(C)C)CN1c2ccccc2CCc2ccccc21 (stereo unspecified)
inactive: fluorescence, % of fluorescein [1] 0.0583% [at 18.6 µM] | fluorescence, % of fluorescent control [2] 0.133% [at 18.6 µM] | activity change [3] -0.0046% [at 18.6 µM, active compounds read high] | fluorescence, % of fluorescent control [4] 0.264% [at 18.6 µM] | fluorescence, % of fluorescent control [6] 0.118% [at 18.6 µM] | fluorescence, % of fluorescein control [8] -0.0071% [at 18.6 µM]

O=C1NCCN1CCN1CCC(c2cn(-c3ccc(F)cc3)c3ccc(Cl)cc23)CC1
inactive: Potency [1] | Potency [2] | Potency [3] | Potency [4] | Potency [5] | Potency [6] | Potency [7]
